Measured values taken from ChEMBL document CHEMBL1961873, “Compounds: GSK PKIS; Assays: Nanosyn kinase panel” (2012).

How the values were obtained:
[1] = biological target: Sphingosine kinase 1 (Homo sapiens) (UniProt Q9NYA1); details: at 1 µM;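 also: mean SPHK1 inhibition value reported from the GSK PKIS kinase panel screen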
[2] = biological target: T1, Sphingosine kinase 2 (Homo sapiens) (UniProt Q9NRA0); details: at 0.1 µM
T1 sequence (whole entry): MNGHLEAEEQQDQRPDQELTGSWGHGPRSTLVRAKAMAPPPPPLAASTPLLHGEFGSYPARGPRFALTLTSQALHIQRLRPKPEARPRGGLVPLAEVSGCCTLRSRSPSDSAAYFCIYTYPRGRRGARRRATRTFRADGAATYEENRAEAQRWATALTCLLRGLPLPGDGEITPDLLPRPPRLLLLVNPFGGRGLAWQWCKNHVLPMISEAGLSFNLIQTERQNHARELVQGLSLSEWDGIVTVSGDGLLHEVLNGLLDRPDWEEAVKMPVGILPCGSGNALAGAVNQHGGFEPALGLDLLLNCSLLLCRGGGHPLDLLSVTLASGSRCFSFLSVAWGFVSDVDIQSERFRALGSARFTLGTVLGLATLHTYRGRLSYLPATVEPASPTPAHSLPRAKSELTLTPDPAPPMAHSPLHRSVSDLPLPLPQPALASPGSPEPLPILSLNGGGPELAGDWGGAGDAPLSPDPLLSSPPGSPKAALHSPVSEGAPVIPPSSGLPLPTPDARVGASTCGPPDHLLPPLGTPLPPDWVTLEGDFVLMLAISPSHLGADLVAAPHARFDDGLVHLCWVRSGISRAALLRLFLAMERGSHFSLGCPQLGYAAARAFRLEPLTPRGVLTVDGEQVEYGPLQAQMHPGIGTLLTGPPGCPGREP

[3] = biological target: T1, Sphingosine kinase 2 (Homo sapiens); details: at 1 µM
[4] = biological target: Casein kinase II subunit alpha (Homo sapiens) (UniProt P68400); details: at 0.1 µM
Chain of Casein kinase II subunit alpha (Homo sapiens) (P68400 whole entry, looked up): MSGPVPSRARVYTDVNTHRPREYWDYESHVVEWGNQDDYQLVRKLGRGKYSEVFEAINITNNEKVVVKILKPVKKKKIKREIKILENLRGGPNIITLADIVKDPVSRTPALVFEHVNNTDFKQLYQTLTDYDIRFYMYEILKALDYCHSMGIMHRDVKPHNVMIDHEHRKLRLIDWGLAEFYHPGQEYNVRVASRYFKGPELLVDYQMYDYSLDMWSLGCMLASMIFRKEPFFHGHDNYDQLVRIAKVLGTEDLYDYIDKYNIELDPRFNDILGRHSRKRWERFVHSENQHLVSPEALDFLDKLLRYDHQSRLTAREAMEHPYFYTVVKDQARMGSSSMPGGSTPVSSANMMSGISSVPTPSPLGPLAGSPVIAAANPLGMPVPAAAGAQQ

[5] = biological target: Casein kinase II subunit alpha (Homo sapiens) (UniProt P68400); details: at 1 µM
[6] = biological target: T2, Inhibitor of nuclear factor kappa-B kinase subunit alpha (Homo sapiens) (UniProt O15111); details: at 0.1 µM
T2 sequence (whole entry): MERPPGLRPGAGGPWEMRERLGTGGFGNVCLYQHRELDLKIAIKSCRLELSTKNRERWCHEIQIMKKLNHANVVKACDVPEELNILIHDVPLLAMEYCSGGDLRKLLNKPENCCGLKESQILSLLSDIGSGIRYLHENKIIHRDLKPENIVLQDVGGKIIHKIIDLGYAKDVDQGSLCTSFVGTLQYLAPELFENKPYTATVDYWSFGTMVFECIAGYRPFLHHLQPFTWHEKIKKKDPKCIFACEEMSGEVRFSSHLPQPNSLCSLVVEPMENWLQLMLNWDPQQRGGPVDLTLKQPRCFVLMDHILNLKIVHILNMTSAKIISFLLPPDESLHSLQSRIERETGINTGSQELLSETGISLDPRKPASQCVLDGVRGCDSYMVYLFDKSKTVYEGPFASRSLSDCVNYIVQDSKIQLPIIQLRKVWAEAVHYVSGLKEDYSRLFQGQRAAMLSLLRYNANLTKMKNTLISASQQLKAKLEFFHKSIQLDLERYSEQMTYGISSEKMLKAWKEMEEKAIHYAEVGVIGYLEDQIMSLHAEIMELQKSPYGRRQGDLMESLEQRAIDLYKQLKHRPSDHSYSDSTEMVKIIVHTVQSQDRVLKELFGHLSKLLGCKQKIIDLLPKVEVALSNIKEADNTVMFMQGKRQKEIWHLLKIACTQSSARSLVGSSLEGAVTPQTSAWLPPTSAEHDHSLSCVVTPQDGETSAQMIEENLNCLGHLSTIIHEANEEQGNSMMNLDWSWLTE

[7] = biological target: T2, Inhibitor of nuclear factor kappa-B kinase subunit alpha (Homo sapiens); details: at 1 µM
[8] = biological target: T3, Inhibitor of nuclear factor kappa-B kinase subunit beta (Homo sapiens) (UniProt O14920); details: at 0.1 µM
T3 sequence (whole entry): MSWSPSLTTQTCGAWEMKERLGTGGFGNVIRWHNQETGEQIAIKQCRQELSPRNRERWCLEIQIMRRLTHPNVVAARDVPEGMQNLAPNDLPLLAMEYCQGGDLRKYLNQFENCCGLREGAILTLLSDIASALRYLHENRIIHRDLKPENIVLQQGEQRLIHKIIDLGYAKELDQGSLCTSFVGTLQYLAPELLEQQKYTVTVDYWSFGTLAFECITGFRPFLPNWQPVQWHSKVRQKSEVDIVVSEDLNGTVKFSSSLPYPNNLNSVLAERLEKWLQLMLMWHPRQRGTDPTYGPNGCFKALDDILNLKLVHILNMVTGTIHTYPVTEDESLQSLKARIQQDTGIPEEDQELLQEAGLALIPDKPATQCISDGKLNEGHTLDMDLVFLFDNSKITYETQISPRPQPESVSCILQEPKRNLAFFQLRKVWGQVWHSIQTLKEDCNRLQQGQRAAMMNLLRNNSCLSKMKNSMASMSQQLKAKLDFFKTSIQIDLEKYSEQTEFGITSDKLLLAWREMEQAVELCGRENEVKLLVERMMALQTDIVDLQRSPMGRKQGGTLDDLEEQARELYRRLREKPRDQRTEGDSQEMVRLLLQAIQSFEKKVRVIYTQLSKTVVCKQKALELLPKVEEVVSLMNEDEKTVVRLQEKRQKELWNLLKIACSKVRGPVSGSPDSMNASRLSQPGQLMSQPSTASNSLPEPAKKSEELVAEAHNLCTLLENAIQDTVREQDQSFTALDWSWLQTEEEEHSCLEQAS

[9] = biological target: T3, Inhibitor of nuclear factor kappa-B kinase subunit beta (Homo sapiens); details: at 1 µM
[10] = biological target: T4, Inhibitor of nuclear factor kappa-B kinase subunit epsilon (Homo sapiens) (UniProt Q14164); details: at 0.1 µM;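 also: mean inhibition of IKKε reported, from the GSK PKIS dataset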
T4 sequence (whole entry): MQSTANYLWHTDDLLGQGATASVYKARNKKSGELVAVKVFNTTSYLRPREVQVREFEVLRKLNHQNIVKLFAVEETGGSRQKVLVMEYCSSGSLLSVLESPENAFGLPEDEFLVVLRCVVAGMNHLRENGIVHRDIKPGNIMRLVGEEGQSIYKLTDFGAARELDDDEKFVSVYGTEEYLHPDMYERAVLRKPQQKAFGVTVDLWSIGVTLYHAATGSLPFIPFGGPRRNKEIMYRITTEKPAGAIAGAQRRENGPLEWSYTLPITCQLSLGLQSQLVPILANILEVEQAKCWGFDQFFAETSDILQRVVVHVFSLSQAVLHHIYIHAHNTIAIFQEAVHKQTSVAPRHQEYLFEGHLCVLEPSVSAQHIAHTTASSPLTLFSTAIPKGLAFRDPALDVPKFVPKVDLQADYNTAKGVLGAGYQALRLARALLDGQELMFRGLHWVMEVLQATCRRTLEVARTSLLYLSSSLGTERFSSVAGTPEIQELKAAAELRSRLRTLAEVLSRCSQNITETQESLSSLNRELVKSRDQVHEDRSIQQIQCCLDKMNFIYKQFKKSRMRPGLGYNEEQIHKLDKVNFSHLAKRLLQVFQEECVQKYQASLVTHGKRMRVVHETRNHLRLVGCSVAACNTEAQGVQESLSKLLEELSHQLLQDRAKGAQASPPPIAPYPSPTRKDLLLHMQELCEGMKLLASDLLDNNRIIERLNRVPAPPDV

Chain of Sphingosine kinase 1 (Homo sapiens) (Q9NYA1 whole entry): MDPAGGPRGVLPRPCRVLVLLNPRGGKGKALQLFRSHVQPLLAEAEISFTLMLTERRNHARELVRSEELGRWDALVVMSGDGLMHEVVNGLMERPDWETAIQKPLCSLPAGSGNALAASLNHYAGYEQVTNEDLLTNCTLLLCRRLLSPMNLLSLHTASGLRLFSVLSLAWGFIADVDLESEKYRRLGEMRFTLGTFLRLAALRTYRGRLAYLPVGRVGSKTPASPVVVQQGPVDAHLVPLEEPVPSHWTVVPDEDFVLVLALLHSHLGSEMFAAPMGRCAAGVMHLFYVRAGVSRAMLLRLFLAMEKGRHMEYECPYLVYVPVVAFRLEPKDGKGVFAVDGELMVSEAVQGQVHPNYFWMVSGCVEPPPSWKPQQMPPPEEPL

Compound	inhibition [1]	inhibition [2]	inhibition [3]	inhibition [4]	inhibition [5]	inhibition [6]	inhibition [7]	inhibition [8]	inhibition [9]	inhibition [10]
CN1CCC(n2cnc(-c3ccc(F)cc3)c2-c2ccnc(Nc3ccccc3)n2)CC1	-6.88%	-0.42%	0.78%	3.62%	8.56%	6.78%	1.62%	2.83%	3.93%	3.59%
Nc1ncc(-c2cccc(S(N)(=O)=O)c2)c2scc(-c3ccc(F)c(Cl)c3)c12	-4.57%	-1.05%	0.43%	9.52%	3.4%	-2.46%	-3.58%	3%	5.65%	7.15%
CNC(=O)c1cccc(C#Cc2cncnc2Nc2ccc(OCc3cccc(F)c3)c(Cl)c2)c1	2.62%	0.55%	-7.19%	2.99%	10.1%	-3.42%	-9.45%	0.53%	-0.35%	4.53%
c1ccc(COc2ccc(Nc3ncnc4ccc(-c5ccco5)cc34)cc2)cc1	0.95%	-2.53%	1.35%	1.23%	4.42%	-5.49%	0.49%	1.07%	0.01%	4.51%
COC(=O)c1sc(-n2cnc3cc(OC)c(OC)cc32)cc1OCc1ccccc1C(F)(F)F	1.91%	0.14%	-2.19%	0.66%	-0.18%	3.9%	5.32%	5.59%	4.11%	3.88%
COc1cccc(-c2c[nH]c3c(N/N=C/c4ccncc4)ncnc23)c1	0.2%	1.73%	-1%	8.8%	43.7%	9.76%	9.01%	2.82%	1.73%	2.96%
Clc1ccc(-c2nn3ncccc3c2-c2ccnc(Nc3ccccc3)n2)cc1	-1.12%	-0.19%	0.98%	1.72%	1.08%	-0.83%	0.14%	-3.05%	-3.62%	1.23%
N#Cc1c(NC(=O)CN2CCOCC2)sc2c1CCCC2	-2.59%	1.39%	-0.6%	6.02%	10.9%	6.78%	6.16%	4.25%	5.09%	9.02%
COc1cccc(-n2ncc3c(N/N=C/c4ccc(F)cc4)ncnc32)c1	-1.38%	-1.23%	0.38%	4.77%	15.9%	12.3%	6.86%	5.69%	3.91%	14.1%
CCOc1ccc2c(-c3ccnc(Nc4cccc(C(F)(F)F)c4)n3)cnn2n1	-1.13%	2.38%	-1.13%	5.72%	7.82%	11.5%	6.76%	4.08%	3.66%	8.35%
CC(C)COC(=O)c1ccc2c(c1)/C(=C/Nc1ccc(S(N)(=O)=O)cc1)C(=O)N2	1.92%	-0.06%	-0.44%	7.86%	47.2%	-1.06%	3.25%	-0.4%	6.93%	46.2%
COc1ccc(-c2cc3c(N)ncnc3o2)cc1	0.27%	0.92%	-0.08%	4.9%	14.2%	-1.6%	-3.79%	-0.63%	6.4%	-2.31%
O=C(O[C@H]1CN[C@H](C#Cc2cc3ncnc(Nc4ccc(Cc5ccccc5)cc4)c3s2)C1)N1CCOCC1	-1.06%	-1.12%	-1.6%	6.95%	1.52%	6.44%	1.74%	4%	0.81%	3.09%
CCn1c(-c2nonc2N)nc2cnc(Oc3cccc(NC(=O)c4ccc(N(C)C)cc4)c3)cc21	-3.07%	0%	2.32%	0.64%	0.04%	5.93%	2.52%	2.96%	1.85%	3.07%
NS(=O)(=O)c1ccc(Nc2ncc(-c3ccccc3)o2)cc1	0%	-1.43%	-1.09%	3.56%	10.3%	6.23%	15.3%	3.35%	11.7%	4.43%
CCc1nn2ncccc2c1-c1ccnc(NC2CC2)n1	0.9%	0%	0.3%	1.46%	4.59%	3.61%	6.96%	4.78%	3.76%	4.47%
CC1=C(C(=O)Nc2cc(Cl)c3[nH]ncc3c2)C(c2ccc(C(F)(F)F)cc2)CC(=O)N1 (stereo not given)	-1.96%	0.58%	0.72%	3.06%	1.13%	4.43%	4.34%	3.26%	5.73%	4.64%
